Measured values: ChEMBL document CHEMBL3433997, “St. Jude Leishmania screening dataset” (2016)

How the values were obtained:
Type in all cases: functional
[1] = target: Solute carrier family 2, facilitated glucose transporter member 1 (Homo sapiens) (UniProt P11166); test: ST_JUDE_LEISH: Cytotoxicity at 2uM final concentration against transgenic Leishmania Mexicana promastigotes LmGLUT1 that are glucose transport deficient and complemented with the human glucose transporter GLUT1. Activity is measured by DNA content using SYBR green in vitro
Chain of Solute carrier family 2, facilitated glucose transporter member 1 (Homo sapiens) (P11166 whole entry): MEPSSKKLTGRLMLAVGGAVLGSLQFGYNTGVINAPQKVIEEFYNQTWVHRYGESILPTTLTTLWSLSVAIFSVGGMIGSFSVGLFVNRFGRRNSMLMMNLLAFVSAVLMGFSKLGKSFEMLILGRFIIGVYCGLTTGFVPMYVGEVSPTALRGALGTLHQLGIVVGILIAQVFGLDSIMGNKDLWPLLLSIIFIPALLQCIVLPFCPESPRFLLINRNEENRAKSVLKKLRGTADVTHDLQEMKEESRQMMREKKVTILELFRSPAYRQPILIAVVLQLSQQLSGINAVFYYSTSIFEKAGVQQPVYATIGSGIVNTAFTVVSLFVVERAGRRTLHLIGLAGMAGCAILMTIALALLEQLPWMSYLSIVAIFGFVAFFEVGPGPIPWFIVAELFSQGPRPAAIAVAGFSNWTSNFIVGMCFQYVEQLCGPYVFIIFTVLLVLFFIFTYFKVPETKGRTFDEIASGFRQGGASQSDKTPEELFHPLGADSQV

[2] = target: Hexose transporter 1 (Plasmodium falciparum) (UniProt O97467); test: ST_JUDE_LEISH: Cytotoxicity at 2uM final concentration against transgenic Leishmania Mexicana promastigotes LmPfHT that are glucose transport deficient and complemented with the Plasmodium falciparum hexose transporter. Activity is measured by DNA content using SYBR green in vitro
[3] = target: Glucose transporter (Leishmania mexicana) (UniProt O61059); test: ST_JUDE_LEISH: Cytotoxicity at 2uM final concentration against transgenic Leishmania Mexicana promastigotes LmGT2 that are glucose transport deficient and complemented with the L. Mexicana glucose transporter 2. Activity is measured by DNA content using SYBR green in vitro

Structure (SMILES)	inhibition [1] [%]	inhibition [2] [%]	inhibition [3] [%]
O=C(NC(c1ccccc1)c1ccccc1)C(c1cc2ccccc2o1)N1CCN(C(c2ccccc2)c2ccccc2)CC1 (stereo unspecified)	4.42	2.92	0.24
CC(C)CC(C)NC(=O)C1Cc2c([nH]c3ccc(F)cc23)C2(CCN(Cc3ccccc3)CC2)N1 (stereo unspecified)	7.56	12.3	7.75
Cc1ccc(-n2cc(CNCCc3nc(C)c[nH]3)c(-c3ccc(F)cc3)n2)cc1	4.34	3.49	2.6
COc1ccc(-c2ccc(NC(=O)c3cccc(Cl)c3)cc2)cc1CN1CCC(O)CC1	14.6	15.5	12.4
COc1ccc(NC(=O)/C=C/c2ccccc2Cl)cc1OCCN1CCC(N2CCCC2)CC1	2.99	3.87	4.44
COc1ccc(CNC2CCN(C)CC2)cc1-c1ccc(S(=O)(=O)NCc2ccccc2)c(C)c1	7.68	8.41	7.94
CCNc1cc(C)nc(Nc2ccc(F)cc2)n1	22.3	11.9	8.37
CC(C)N1CCC(NC(=O)N2CCCN(c3ncnc4cc(-c5ccccc5)sc34)CC2)CC1	2.91	2.28	0.31
Cn1cnc2c(SCc3ccc(OCc4ccccc4)cc3)ncnc21	2.71	4.19	6.37
O=S(=O)(c1ccccc1C(F)(F)F)C1CC2CCC(C1)N2S(=O)(=O)c1ccc(Cl)c(C(F)(F)F)c1 (stereo unspecified)	4.13	2.35	0.74
COc1ccc(CC(=O)NC(CCCN2CCC3(CC2)OCc2ccccc23)c2ccc(Cl)c(Cl)c2)cc1 (stereo unspecified)	1.2	2.18	-0.29
CCS(=O)(=O)c1ccc(-c2cnc3[nH]cc(-c4ccc(N)cc4)c3c2)cc1	16.2	21.7	16.2
